# Reference: PubChem BioAssay (NCI)
# About 83,000 compounds went through this panel and 20% of them were active in at least one assay; those are over-represented in the sample as a whole.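 Testing used 96-well plates and a 48-hour single-concentration exposure. Example: -40 means 40% of the starting cells died.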 Unmarked numbers belong to inactive results. Activity calls are given as the source filed them. The calls were made as follows: active = growth percent below 10; inactive = the rest.
# Key:
# Test in all cases: NCI-60 one-dose screen, 48 h (100 = growth as untreated, 0 = no growth, -100 = all killed)
# SK-MEL-2 melanoma = conditions: 10 µM unless noted
# EKVX NSCLC = conditions: 10 µM unless noted
# SN12C renal = conditions: 10 µM unless noted
# UO-31 renal = conditions: 10 µM unless noted
# TK-10 renal = conditions: 10 µM unless noted
# ACHN renal = conditions: 10 µM unless noted
# A498 renal = conditions: 10 µM
# CCRF-CEM leukemia = conditions: 10 µM unless noted
# MOLT-4 leukemia = conditions: 10 µM unless noted
# SR leukemia = conditions: 10 µM unless noted
# RPMI-8226 leukemia = conditions: 10 µM unless noted
# OVCAR-8 ovarian = conditions: 10 µM unless noted
# OVCAR-5 ovarian = conditions: 10 µM unless noted
# OVCAR-4 ovarian = conditions: 10 µM unless noted
# SK-OV-3 ovarian = conditions: 10 µM unless noted
# IGROV1 ovarian = conditions: 10 µM unless noted
# OVCAR-3 ovarian = conditions: 10 µM unless noted
# HS 578T breast = conditions: 10 µM unless noted
# HL-60(TB) leukemia = conditions: 10 µM unless noted
# CAKI-1 renal = conditions: 10 µM unless noted
SMILES,growth (SK-MEL-2 melanoma),growth (EKVX NSCLC),growth (SN12C renal),growth (UO-31 renal),growth (TK-10 renal),growth (ACHN renal),growth (A498 renal),growth (CCRF-CEM leukemia),growth (MOLT-4 leukemia),growth (SR leukemia),growth (RPMI-8226 leukemia),growth (OVCAR-8 ovarian),growth (OVCAR-5 ovarian),growth (OVCAR-4 ovarian),growth (SK-OV-3 ovarian),growth (IGROV1 ovarian),growth (OVCAR-3 ovarian),growth (HS 578T breast),growth (HL-60(TB) leukemia),growth (CAKI-1 renal) [%]
COc1cc2ncnc(Nc3ccc(F)c(Cl)c3)c2cc1OCC(=O)N1CCN(C)CC1,94.4%,61.8%,76.9%,55.9%,23.4%,37.8%,69.9%,87%,81.2%,74.5%,90.5%,90%,78.4%,79.5%,13.7%,48.2%,78.2%,93.4%,–,–
CC1(C)N=C(N)N=C(N)N1c1ccc(CCCCc2ccc(Cl)c(S(=O)(=O)F)c2)c(Cl)c1,38.7%,45.3%,24.6%,27.3%,41.7%,28.2%,69.6%,3.5% (active),-33.1% (active),–,-24.2% (active),5.53% (active),44.9%,35.8%,57.4%,–,29.5%,75.3%,-43.9% (active),–
CC(=O)O[C@H](C[C@H](C(C)C)N(C)C(=O)[C@@H](NC(=O)[C@H]1CCCCN1C)C(C)C)c1nc(C(=O)N[C@@H](Cc2ccccc2)C[C@H](C)C(=O)O)c(C(C)C)s1,23.6%,39.3%,16.6%,41.5%,61.6%,27.3%,-8.17% (active),3.84% (active),7.85% (active),7.04% (active),17.4%,6.46% (active),39.1%,–,27%,20.6%,-28.1% (active),17%,-41.4% (active),–
Clc1cccc(Cl)c1Cl,74.5%,95.7%,120%,85.3%,86.8%,–,107%,96.4%,104%,92.7%,110%,112%,97.8%,106%,104%,104%,94.2%,102%,99.6%,–
CC12CC=CCC1CCC1C2CCC2(C)C(c3ccc(=O)oc3)CCC12O (stereo not drawn),-33.6% (active),-85.1% (active),-13.1% (active),-91.4% (active),-62.2% (active),-90% (active),-22.7% (active),1.08% (active),-15.7% (active),-3.66% (active),-9.88% (active),-41.8% (active),-80.6% (active),-48.1% (active),-8.44% (active),-12.3% (active),-76.8% (active),-18.5% (active),–,–
O=[N+]([O-])c1cc([N+](=O)[O-])c(Nn2c3ccccc3c3ccccc32)c([N+](=O)[O-])c1,-50.4% (active),6.19% (active),5.01% (active),-3.91% (active),0.75% (active),–,-43.2% (active),-0.784% (active),0.889% (active),1.48% (active),-20.5% (active),5.97% (active),29.4%,6.45% (active),-17.2% (active),22.8%,12.4%,5.42% (active),-30.3% (active),–
Clc1ccc(COC(Cn2ccnc2)c2ccc(Cl)cc2Cl)cc1 (stereo not drawn),68.9%,30.7%,68.4%,20.7%,62%,–,43.4%,30.6%,-28.4% (active),-25.9% (active),39.7%,51.8%,–,54%,91.2%,35%,40.4%,69.2%,-40.2% (active),21.4
O=C1C=C2C(=CCOC2O)O1 (stereo not drawn),10.4%,103%,35.1%,-11.6% (active),-37.2% (active),-18.7% (active),107%,–,–,–,-19.1% (active),-21.5% (active),41.5%,25.4%,100%,42.9%,-78.6% (active),50%,–,–
Brc1ccc2c(c1)c(-c1nc(-c3c[nH]c4ncccc34)cs1)cn2CCN1CCCCC1,82.7%,66.9%,80%,44.8%,81.5%,–,95.7%,50.8%,42%,16.2%,51.2%,83.5%,109%,74.9%,103%,46.8%,85.1%,76.7%,66%,–
Clc1ccc(CSC(Cn2ccnc2)c2ccc(Cl)cc2Cl)cc1 (stereo not drawn),34.1%,31.7%,38.5%,4.12% (active),32.3%,–,49.2%,20%,1.87% (active),2.95% (active),29.8%,14.3%,–,25.9%,71.9%,29.1%,38.8%,63.5%,-11.6% (active),20.8
Clc1cc(N2CC2)nc(N2CC2)n1,91%,107%,48.5%,74.7%,104%,22.2%,104%,54.8%,–,34.7%,80.4%,64.5%,102%,95.2%,71%,109%,107%,115%,–,–
COC(=O)[C@@H](C[C@H](Cc1ccccc1)NC(=O)c1csc([C@@H](C[C@H](C(C)C)N(C)C(=O)[C@@H](NC(=O)[C@H]2CCCCN2C)C(C)C)OC(C)=O)n1)NC(=O)OCc1ccccc1,-10.4% [9.5 µM] (active),51.5% [9.5 µM],15% [9.5 µM],27.3% [9.5 µM],45.2% [9.5 µM],16.4% [9.5 µM],–,6.42% [9.5 µM] (active),11.8% [9.5 µM],-23.3% [9.5 µM] (active),-9.01% [9.5 µM] (active),13.3% [9.5 µM],42.2% [9.5 µM],46.2% [9.5 µM],12.4% [9.5 µM],13.2% [9.5 µM],-23.7% [9.5 µM] (active),12.9% [9.5 µM],-40.2% [9.5 µM] (active),–
CCN(CC)CCOC(=O)C(OC(C)C)(c1ccccc1)c1ccccc1,88.2%,93.5%,106%,79.1%,89%,104%,72.6%,102%,93.1%,–,102%,106%,92.9%,103%,94.4%,87.2%,97.3%,93.4%,–,–
